# Experimental data taken from PubChem BioAssay (EPA / NIEHS).
# The source made the active and inactive calls. The calls were made as follows: active = hit-call score of the fitted dose curve at least 0.9, where 1 is the maximum; inactive = score below 0.9.
# Assay: ATG_CMV_CIS: Attagene CIS-FACTORIAL HepG2 Assay for human CMV (Internal Marker) (AID 2282928);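 also: endpoint acts as a background internal control marker rather than a target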
# Details: HepG2 CMV promoter reporter, transcription factor profiling; actives raise or lower the signal
# Procedure: ATG_CIS is a cell-based, multiplexed-readout assay that uses HepG2, a human liver cell line, with measurements taken at 24 hours after chemical dosing in a 24-well plate.ATG_CMV_CIS is one of 52 assay component(s) measured or calculated from the ATG_CIS assay. It is designed to make measurements of mRNA induction, a form of inducible reporter, as detected with fluorescence intensity signals by Reverse transcription polymerase chain reaction (RT-PCR) and Capillary electrophoresis technology.Data from the assay component ATG_CMV_CIS was analyzed into 1 assay endpoint. This assay endpoint, ATG_CMV_CIS, was analyzed with bidirectional fitting relative to DMSO as the negative control and baseline of activity. Using a type of inducible reporter, measures of mRNA for gain or loss-of-signal activity can be used to understand the background control at the transcription factor-level as they relate to the gene . Furthermore, this assay endpoint can be referred to as a secondary readout, because this assay has produced multiple assay endpoints where this one serves a background control function. To generalize the intended target to other relatable targets, this assay endpoint is annotated to the background measurement intended target family, where the subfamily is internal marker.
# Human liver HepG2 cells are transiently transfected with multiple reporter transcription units (MRTUs) in 6-well plates using FuGene 6 reagent (Roche; 3 ml FuGene/1 mg DNA). The MRTU constructs are regulated by a cis-regulating element (promoter). […] A major difference between the CIS and TRANS system is that in CIS activities of endogenous TFs are measured, whereas the TRANS assay evaluates changes in activities of exogenous, chimeric NR-Gal4 proteins. […] At the end of 24 hour incubation, total RNA was isolated using TriZol reagent (Invitrogen). The isolated RNA is then reverse-transcribed using oligo(dT) primer and Mo-MLV reverse transcriptase (Invitrogen) with DNAse I (Ambion) treatment for 30 min. The one-tenth of the produced cDNA was amplified by PCR using Taq DNA polymerase (Invitrogen) and two reporter sequence-specific primers. The PCR products were fluorescently labeled by primer extension with 6-arboxyfluorescein (6-FAM) 5'-labeled reporter sequence-specific primer (2 min at 95 C, 20 s at 68 C and 10 min at 72 C) and these products were digested with 5U of HpaI (New England Biolabs) for 2h at 37 C. The fragments were purified using Qiaquick PCR columns (Qiagen), analyzed on an ABI 3130xL genetic analyzer (Applied Biosystems) with peak positions identified by using a set of X-rhodamine (ROX)-labeled MapMarker1000 molecular weight standards (BioVentures). The raw capillary electrophoresis data was processed using Attagraph software (Attagene).
SMILES,outcome,AC50
CCOP(=S)(OCC)Oc1ccc2c(C)c(Cl)c(=O)oc2c1,inactive,
CNC(=O)ON=C(SC)C(=O)N(C)C,inactive,
Cc1ccn2nc(S(=O)(=O)Nc3c(F)cccc3F)nc2n1,inactive,
CCC(=NOC/C=C/Cl)C1=C(O)CC(C2CCOCC2)CC1=O (stereo not given),inactive,
C[Si](Cn1cncn1)(c1ccc(F)cc1)c1ccc(F)cc1,inactive,
FC(F)C(F)(F)OCC(Cn1cncn1)c1ccc(Cl)cc1Cl (stereo not given),,16.2 µM (active)
CCCSP(=O)(OCC)SCCC,inactive,
COc1cccc(C(=O)NN(C(=O)c2cc(C)cc(C)c2)C(C)(C)C)c1C,inactive,
CN(C)C(=O)Nc1cccc(C(F)(F)F)c1,inactive,
CC1(C(=O)Nc2ccc(O)c(Cl)c2Cl)CCCCC1,inactive,
CCc1cnc(C2=NC(C)(C(C)C)C(=O)N2)c(C(=O)O)c1 (stereo not given),inactive,
COc1ccc(C(=CC(=O)N2CCOCC2)c2ccc(Cl)cc2)cc1OC,,2.48 µM (active)
CSC1=N[C@@](C)(c2ccccc2)C(=O)N1Nc1ccccc1,inactive,
CC(C)N(C(=O)SCC(Cl)=C(Cl)Cl)C(C)C,inactive,
CC(COc1ccc(Oc2ccccc2)cc1)Oc1ccccn1 (stereo not given),inactive,
CCOP(=S)(Oc1cnc(C(C)(C)C)nc1)OC(C)C (stereo not given),,50 µM (active)
CCOP(=S)(OCC)OC(Cl)C(Cl)(Cl)Cl (stereo not given),,71.1 µM (active)
O=C(O)c1cc(Oc2ccc(C(F)(F)F)cc2Cl)ccc1[N+](=O)[O-],inactive,
Nc1c(Cl)cc([N+](=O)[O-])cc1Cl,,50 µM (active)
CCCOCC(=Nc1ccc(Cl)cc1C(F)(F)F)n1ccnc1,,7 µM (active)

SMILES,outcome,AC50
CN1COCN(Cc2cnc(Cl)s2)C1=N[N+](=O)[O-],inactive,
CCc1cccc(CC)c1N(COC)C(=O)CCl,inactive,
CCCCN(CC)c1c([N+](=O)[O-])cc(C(F)(F)F)cc1[N+](=O)[O-],inactive,
CCCCOC(=O)[C@@H](C)Oc1ccc(Oc2ccc(C#N)cc2F)cc1,inactive,
CN(C)[C@@H]1C(=O)C(C(N)=O)=C(O)[C@@]2(O)C(=O)C3=C(O)c4c(O)cccc4[C@@](C)(O)[C@H]3[C@H](O)[C@@H]12,inactive,
S=C1NCCN1,inactive,
Cc1cc(C2CC2)nc(Nc2ccccc2)n1,,13.1 µM (active)
CCc1cccc(C)c1N(C(=O)CCl)C(C)COC (stereo not given),inactive,
CCCCOC(=O)c1ccccc1C(=O)O,inactive,
CCOP(=O)(NC(C)C)Oc1ccc(SC)c(C)c1 (stereo not given),inactive,
COc1cc(OC)nc(Sc2cccc(Cl)c2C(=O)O)n1,inactive,
C#CCC1=C(C)C(OC(=O)C2C(C=C(C)C)C2(C)C)CC1=O (stereo not given),inactive,
CC(Oc1cccc(Cl)c1)C(=O)O (stereo not given),inactive,
CCNc1nc(Cl)nc(NC(C)(C)C#N)n1,inactive,
CC(C)=CC1C(C(=O)OCN2C(=O)C3=C(CCCC3)C2=O)C1(C)C (stereo not given),inactive,
CCCOc1nn(C(=O)NS(=O)(=O)c2ccccc2C(=O)OC)c(=O)n1C,inactive,
CCOP(=O)(SC(C)CC)N1CCSC1=O (stereo not given),inactive,
O=c1ccc(=O)[nH][nH]1,inactive,
CC[C@H](C)[C@H]1O[C@]2(C=C[C@@H]1C)C[C@@H]1C[C@@H](C/C=C(\C)[C@@H](O[C@H]3C[C@H](OC)[C@@H](O[C@H]4C[C@H](OC)[C@@H](NC)[C@H](C)O4)[C@H](C)O3)[C@@H](C)/C=C/C=C3\CO[C@@H]4[C@H](O)C(C)=C[C@@H](C(=O)O1)[C@]34O)O2,inactive,
C#CC(C)(C)NC(=O)c1cc(Cl)cc(Cl)c1,,39.3 µM (active)
